Screens: PubChem, National Center for Advancing Translational Sciences (NCATS)
D1 agonist: Allosteric Agonists of the Human D1 Dopamine Receptor: qHTS | activation, % at 2 µM | HEK293 T-REx D1 cells, calcium flux, agonist mode | AID 504660, 2011 | 360,000 compounds, 1% hits | D(1A) dopamine receptor (Homo sapiens), P21728; in the data active = activation above about 30%; also: 0% is about no effect
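Tetracycline-induced HEK293 TREx D1 cells, force-coupled to calcium signalling, were dye-loaded with a no-wash calcium kit. Compound was pin-added after a 10 s baseline. Fluorescence was read kinetically at 1 cycle/s for 180 s, with calcium rises flagged as agonism.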
D1 antag: Antagonist of Human D 1 Dopamine Receptor: qHTS; activity change, negative = inhibition, % at 10 µM; 360,000 compounds, 3.2% hits; HEK293 TREx D1 cells, calcium flux, dopamine EC80; hits give low values; D(1A) dopamine receptor (Homo sapiens), P21728; AID 504652, 2011; in the data active = activity change below about -30%; also: % is scaled to controls: 0 for no effect and ±100 for the full control effect
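Antagonism measured as reduced calcium response to an EC80 dopamine addition following 180 s compound pre-read; cells were inducible HEK293 Trex D1 plated overnight at 30 C, read kinetically at 1 cycle/sec.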
D3 ag: qHTS of D3 Dopamine Receptor Agonist: qHTS; max activation, %; D3R DiscoveRx beta-arrestin cells, luminescence, 90 min; 410,000 compounds, 0.58% hits; in the data active = max activation above about 30%; also: 0% is about no effect
Target sequence (P35462 whole entry, looked up): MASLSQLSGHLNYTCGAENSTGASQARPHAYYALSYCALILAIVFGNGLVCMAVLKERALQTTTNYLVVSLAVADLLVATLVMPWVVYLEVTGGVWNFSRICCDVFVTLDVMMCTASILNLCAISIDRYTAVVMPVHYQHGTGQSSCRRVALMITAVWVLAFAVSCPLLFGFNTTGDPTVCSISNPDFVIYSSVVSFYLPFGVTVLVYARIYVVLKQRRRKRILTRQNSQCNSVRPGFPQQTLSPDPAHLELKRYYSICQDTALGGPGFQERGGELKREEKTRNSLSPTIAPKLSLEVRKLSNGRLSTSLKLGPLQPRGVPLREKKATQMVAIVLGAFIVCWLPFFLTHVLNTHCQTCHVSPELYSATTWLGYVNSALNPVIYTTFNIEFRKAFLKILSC
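Cells at 1500/well, incubated overnight, then treated with pinned compounds (dopamine as control) for 90 min at 37 degrees C. DiscoveRx reagent added for 30 - 60 minutes at room temperature; luminescence read.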
D1 PAM: Potentiators of Human D1 Dopamine Receptor: qHTS; D(1A) dopamine receptor (Homo sapiens), P21728; HEK293 TREx D1 cells, calcium flux, dopamine EC20 potentiation; potentiation, % at 10 µM; 360,000 compounds, 0.036% hits; in the data active = potentiation above about 30%; also: 0% is about no effect
DRD3 antagonist: qHTS of D3 Dopamine Receptor Antagonist: qHTS; AID 652054, 2013; max response, negative = inhibition, %; D3R cells, DiscoveRx beta-arrestin luminescence, antagonist mode; hits give low values; 360,000 compounds, 2.5% hits; in the data active = max response below about -50%; inconclusive = no clear call, values can overlap the other calls; also: % is scaled to controls: 0 for no effect and ±100 for the full control effect
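Cells plated overnight at 1500 cells/well, then exposed to library compounds with dopamine controls for 90 minutes at 37 degrees C. DiscoveRx reagent added for 30–60 minutes at room temperature; luminescence read, quantitative HTS format.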
An asterisk follows results filed as active; ? = inconclusive; nt = no result given. The list is not random: actives were taken first. Their share in the collection is about 6%.

SMILES	D1 agonist	D1 antag	D3 ag	D1 PAM	DRD3 antagonist
COc1ccc(C2=Nc3ccccc3N(C(=O)c3ccc(C(F)(F)F)cc3)C2C(=O)NCc2ccccc2)cc1 (stereo unspecified)	nt	nt	-2.1	nt	67.3
COc1ccc(OC)c(NC(=O)Cn2cc(C(=O)c3cccs3)c3ccccc32)c1	0.6	-34.5*	-8.4	4.2	nt
COc1c(C)cc(C(O)c2ncc(-c3ccc(C(F)(F)F)cc3)[nH]2)cc1C (stereo unspecified)	nt	nt	-0.1	nt	3.8
CCOc1ccc2c(c1)c(=O)c(C(=O)c1ccc(CC)cc1)cn2CC(=O)Nc1cccc(Cl)c1	5.8	14.4	-9.5	-0.7	nt
Cn1c(CN2CCN(C(=O)c3ccccc3)CC2)nc2cc([N+](=O)[O-])ccc21	0.3	-20.3	1.1	3.1	7.4
CCN(CC)c1ccc(NC(=O)C2CCN(c3nnc(-n4cccc4)s3)CC2)c(C)c1	-0.2	-37.7*	-0.3	-0.3	nt
COC(=O)[C@@]12C[C@@H](CC(=O)NCCC(C)C)C(=O)N(Cc3cccc4ccccc34)C1=CCC(C)(C)C2	nt	nt	-8.1	nt	?
COc1ccc(C(CNC(=O)c2ccc(C)c(S(=O)(=O)Nc3ccccc3OC)c2)N2CCCC2)cc1 (stereo unspecified)	14.3	-38.4*	-23.4	-0.7	-92.9*
CN(C)CCN(Cc1ccco1)C(=O)c1oc2ccccc2c1NC(=O)c1ccccc1	9.5	-42.1*	-13.0	-4.6	nt
Cc1ccc(/C=C/C(=O)N2CCCN(C(=O)/C=C/c3ccc(C)cc3)CC2)cc1	0.6	9.7	-13.3	-4.1	-58.5*
Cc1ccc(OCCn2cc(C=O)c3ccccc32)cc1	6.9	-33.8*	0.0	-3.5	0.0
Cc1cc(O)c(-c2ccnc3cc(-c4ccccc4)nn23)cc1Cl	0.3	-3.2	11.8	-1.4	nt
Cc1ccccc1Cn1c(=O)n(CCc2ccccc2)c(=O)c2c(C)c(C)sc21	0.3	-3.6	2.4	1.4	nt
COc1cc2ccccc2cc1C(=O)OCC(=O)NC1CCS(=O)(=O)C1 (stereo unspecified)	1.6	-33.5*	0.3	-8.1	1.7
COc1ccccc1NC(=S)N1CCNC(=O)C1CC(=O)Nc1cccc(C)c1 (stereo unspecified)	0.9	5.5	-9.9	-6.0	13.7
Cc1cc(OI)c(C(C)C)cc1-c1cc(C(C)C)c(OI)cc1C	nt	nt	-4.7	nt	nt
COc1ccc(C(=O)Nc2nc(-c3ccc([N+](=O)[O-])cc3)c(-c3ccc(OC)cc3)s2)cc1	6.3	-16.3	-10.4	-5.7	-52.4*
N#CC(C#N)=C(Nc1ccc(F)cc1)SCc1cccc(Br)c1	30.0	-42.4*	-3.0	-10.4	-6.3
C=CCCC(=O)N1C[C@H]2CON(C)[C@H]2C[C@H]1c1ccc(Br)cc1	nt	nt	4.8	nt	-1.1
COc1ccccc1C(=O)Nc1c(C(=O)NC(C)(C)C)oc2ccccc12	32.6*	64.2	4.7	33.4*	nt
Cc1cc(/C=C2\C(=N)N3C(SCc4ccccc4)=NSC3=NC2=O)c(C)n1Cc1ccccc1	2.2	2.4	10.3	0.6	9.4
c1cncc(-c2nnc(-c3ccco3)o2)c1	3.6	-0.8	2.3	-5.8	-107.8*
CCCCOc1ccc(CNC(=O)NS(=O)(=O)c2ccc(OCC)cc2)cc1	-0.3	-7.1	0.9	-5.3	29.0
COc1ccc2cc(/C=C/C(=O)N3CCN(CC(=O)N4CCCCCC4)CC3)ccc2c1	7.1	0.1	35.8*	1.6	13.1
COc1ccccc1CNc1nc(-c2ccco2)nn1S(=O)(=O)c1ccc(C)cc1	15.2	8.3	-6.9	-0.6	nt
SMILES	D1 agonist	D1 antag	D3 ag	D1 PAM	DRD3 antagonist
CC(=O)N1N=C(c2ccc(NS(=O)(=O)c3ccccc3)cc2)CC1c1ccco1 (stereo unspecified)	0.1	-36.0*	1.6	0.1	-7.7
CN(CC(O)COc1ccc2ccccc2c1)C1CCCCC1 (stereo unspecified)	31.6*	-3.3	0.9	-8.1	-1.2
COc1ccc(/C(O)=C2/C(=O)C(=O)N(CCCN3CCOCC3)C2c2ccc(C)cc2)cc1 (stereo unspecified)	5.4	-8.6	7.0	-0.9	-3.8
O=C(Nc1nc2n(n1)C(c1ccccc1)C=C(c1ccc(Cl)cc1)N2)c1ccco1 (stereo unspecified)	47.3*	-1.3	-1.8	-1.4	nt
Cc1ccc(S(=O)(=O)N2CC3(C)CN(S(=O)(=O)c4ccc(C)cc4)CC(C)(C2)C3)cc1	0.0	nt	31.0*	5.3	19.4
Cn1nnc(NC(=S)NC(=O)c2ccco2)n1	4.0	0.6	-17.0	3.9	-72.5*
COc1cc(NC(=O)Cn2c(=O)n(Cc3ccco3)c(=O)c3sc4ccccc4c32)cc(OC)c1	1.5	-0.7	-6.1	-2.8	nt
CCCNC(=O)CSc1nc2ccccc2nc1Cc1ccc(Cl)cc1	0.1	-6.3	-0.2	-2.0	nt
O=C(NC1CCCCC1)c1sc(=S)n2c1[nH]c(=O)c1ccccc12	28.8	-18.6	7.1	-6.3	?
CCc1ccc(/C=C2/Sc3ccccc3N(CC(=O)NCCCN3CCOCC3)C2=O)cc1	8.6	-52.4*	-14.8	-6.0	-22.0
Cc1ccc(NC(=O)CCCn2c(=O)c3cccn3c3ccccc32)c(Cl)c1	-0.9	9.2	2.8	-1.6	nt
CCC(=O)c1c(O)cc(O)cc1O	nt	nt	5.0	nt	nt
O=C(CCC(=O)N1CCOc2ccc(Cl)cc21)NCCCN1CCC(Cc2ccccc2)CC1	12.6	-41.1*	-14.2	-19.1	-70.6*
COc1cc2ccccc2cc1C(=O)Nc1ccc(N2CCN(C)CC2)cc1	8.7	-61.2*	1.1	-8.4	?
Cc1ccc(NC(=O)CN(c2ccc(Cl)cc2)S(=O)(=O)c2cc([N+](=O)[O-])ccc2Cl)c(C)c1	0.5	-56.0*	-5.9	-15.2	2.5
CCCCC/C=C\C/C=C\CCCCCCCC(=O)NC(C)c1ccccc1 (stereo unspecified)	nt	nt	-0.2	nt	nt
CCCCc1c(Cc2cccc(F)c2)ncn1CCc1ccccc1OC	nt	nt	2.5	nt	12.7
O=C(/C=C/c1ccc(S(=O)(=O)N2CCOCC2)cc1)NCc1ccc(Cl)cc1	4.3	7.2	-8.5	-10.4	15.1
COc1ccc(N2CCN(S(=O)(=O)CCNC(=O)Cc3ccc(OC)c(OC)c3)CC2)cc1	-0.5	9.9	10.8	-0.1	nt
O=[N+]([O-])c1cccnc1N1CCC(c2cc(-c3ccc(Cl)cc3)n[nH]2)CC1	2.7	-33.1*	-2.2	0.3	?
CC(C)(C)c1ccc(OCC(O)CN2CCN(c3ccccn3)CC2)cc1 (stereo unspecified)	3.5	15.2	64.0*	-0.5	-0.4
CCOc1ccc(-c2nonc2NC(=O)c2oc3cc(C)c(C)cc3c2C)cc1OCC	-0.9	-23.1	4.0	-2.9	nt
COc1ccc(OC)c(/C=C/C(=O)OCC(=O)Nc2ccc(Cl)c(S(=O)(=O)N(C)C)c2)c1	7.4	-34.6*	-9.0	3.1	-6.7
